Data taken from ChEMBL document CHEMBL4513216, “Probing the Open Global Health Chemical Diversity Library for Multistage-Active Starting Points for Next-Generation Antimalarials” (ACS Infect Dis, 2020).
The whole screen tested about 69,000 compounds, of which about 8,600 (12%) showed an effect of 50% or more. The sample as a whole holds a higher share of strong results than the screen did.

system: Plasmodium berghei; test: Screen against P. berghei liver stage (PbLuc), transformed with Luciferase, at 10uM; format: functional, HepG2; details: tested at 10 uM

| SMILES | INHIBITION |
| --- | --- |
| CNc1cccc(C2CCCN(C(=O)c3coc(C)n3)C2)n1 (stereo not drawn) | 41.2% |
| CC(O)CN(c1ccccc1)S(=O)(=O)c1cc(C(=O)O)cc2c1CCC2 (stereo not drawn) | 19.7% |
| CC[C@@H](CO)Nc1cc(-c2cn[nH]c2)ncn1 | 50.1% |
| Cc1c(C)n(Cc2ccncc2)c2nc3c(c(N)c12)CCCC3 | 44.1% |
| O=C1CN(Cc2cn(C3CCN(C4CSCCSC4)CC3)nn2)CCN1 | 65.6% |
| CS(=O)(=O)CCC(=O)Nc1cnn(-c2ccccc2Cl)c1 | 43.7% |
| CCN(CCn1cccn1)Cc1nc(-c2ccc(F)cc2)oc1C | 62.4% |
| CS(=O)(=O)N1CCc2sc(C(=O)NCc3ccncc3)cc21 | 41.1% |
| Cc1cc(CN2CCCC(NS(C)(=O)=O)C2)ccc1-n1cncn1 (stereo not drawn) | -3.14% |
| O=C(c1ccc(C2CCCN2C(=O)c2ccc[nH]2)s1)N1CCSCC1 (stereo not drawn) | -32.2% |
| Cc1ccc(CC2CCCN(S(C)(=O)=O)C2)nc1 (stereo not drawn) | 21.9% |
| CCOCCSc1nnc(Cc2ccccc2F)o1 | -19% |
| COc1cccc(Nc2nc(C3CCNCC3)c3ccccn23)c1 | 9.6% |
| O=C(CNc1cc(-n2cnnn2)ccc1F)Nc1ccccc1Cl | 41.4% |
| Cn1ccc2c(-c3cc(N)nc(N4CCOCC4)n3)ccnc21 | 18.8% |
| Cc1nn(C(C)C)c2cn(CC(=O)NC3CCSCC3)nc12 | -3.83% |
| O=C(NCc1nncn1-c1ccccc1)C1CCCC1 | 11.9% |
| COc1ccc(-n2cnnc2CC2CCNCC2)cc1 | 65.7% |
| CCOc1c(C(N)=O)cn(C)c1-c1nc2cc(NC(C)=O)ccc2n1C | 44.3% |
| CC(NC(=O)NCCCn1cncn1)c1ccccc1F (stereo not drawn) | 11.9% |
| CS(=O)(=O)N1CCC2(CC1)CC(NCC1CC1)c1ccccc12 (stereo not drawn) | 59.3% |
| COCCCSc1ccc(NC(=O)Nc2cn[nH]c2)cc1 | 41.2% |
| Cc1ccc(-c2cc(C(=O)N(C)Cc3noc4c3CCCC4)[nH]n2)s1 | -14.3% |
| O=C(O)c1cc(S(=O)(=O)Nc2cnn(C3CCOCC3)c2)ccc1F | 29.3% |
| CC(C)N1[C@H](Cn2cncn2)C[C@@H]2CN(c3ncccn3)CC[C@@H]21 | 20.1% |

| SMILES | INHIBITION |
| --- | --- |
| CSCc1cc(F)ccc1CNC(=O)N1CCCC1 | -110% |
| FC(F)(F)c1ccc(-c2cc(NC3CCNCC3)nc3[nH]ccc23)nc1 | 18.5% |
| CN(C)C(=O)CCC1CCCN(Cc2ccc(-c3cccnc3)cc2)C1 (stereo not drawn) | 29.8% |
| CO[C@H]1CCN(Cc2cnn(C)c2)[C@@H]2CN(Cc3cccnc3)C[C@H]12 | 0% |
| Cn1nnc2c(sc3nc(N4CCOCC4)c4c(c32)CCC4)c1=O | 13.8% |
| COc1ccc(NC(=O)N(CCO)Cc2ccsc2)c(OC)c1 | 5.85% |
| CCN(Cc1cc(Cl)ccc1OC)Cc1cc(C)nn1C | 57.9% |
| N#Cc1ccccc1N1CC2(CCCCN2CC2CC2)CC1=O (stereo not drawn) | 15.3% |
| Cc1nc(N2C[C@@H](CN3CCCN(C)CC3)[C@@H](CO)C2)c2ccsc2n1 | 50.1% |
| Cc1cnn(CC2CCCCN2C(=O)c2ccc3[nH]cnc3c2)c1 (stereo not drawn) | 5.7% |
| COc1cc(C(C)=O)ccc1OCC(=O)N(Cc1ccsc1)C1CC1 | -16% |
| CNS(=O)(=O)c1ccc(CNC(=O)c2cccc(C)n2)cc1 | 37.4% |
| CSc1ccc(C(=O)N2CC(=O)N(Cc3ccccc3)CC(O)C2)cc1 (stereo not drawn) | -42.1% |
| CC(C(=O)N1CCCCC1)n1nc(-c2cccs2)cc(N)c1=O (stereo not drawn) | 23% |
| O=c1[nH]nc2nc(N3CCSCC3)ccn12 | 9.96% |
| COc1cc(CNC2CCc3nc(C)nn3C2)cc2c1OCO2 (stereo not drawn) | -43.6% |
| O=C(O)c1ccccc1-c1ccc(CN2CC(O)C2)cc1 | -13.7% |
| COCc1cccc(CNCc2c(C(C)C)nn(C)c2N(C)C)c1 | 50.8% |
| Cc1ccc(-c2cc(C(=O)NC(C)C(=O)N3CCCCC3)on2)cc1 (stereo not drawn) | -40.3% |
| COCCCNC(=O)c1cc(C(C)C)nc(N2CCCCCC2)n1 | 37.5% |
| CC1(NC(=O)CNC(=O)C(C)(C)C)CCc2ccccc2C1 (stereo not drawn) | -2.43% |
| Cc1nc(NC(=O)CCN2C(=O)c3ccccc3NC2C(C)C)sc1C (stereo not drawn) | 28.7% |
| Cc1cc(S(C)(=O)=O)c(C)c(S(=O)(=O)N2CCN(C)CC2)c1 | 31.9% |
| CN1CCCN(C(=O)c2cc(CN(C)CCc3ccccc3)on2)CC1 | 53.3% |
| Cc1ccc(C(=O)N2CCc3c(CNS(C)(=O)=O)cncc3C2)o1 | -3.83% |

| SMILES | INHIBITION |
| --- | --- |
| CN(Cc1ccc([S+](C)[O-])cc1)c1ccc(Cl)cn1 (stereo not drawn) | 33% |
| Cc1n[nH]c(C2CN(Cc3nnc(C4CC4)n3C)CCO2)n1 (stereo not drawn) | 33.7% |
| COc1cccc(C(=O)N2C[C@@H](CN(C)CCO)[C@@H](CO)C2)c1C | 20.6% |
| CCCNC(=O)c1cccc2ncccc12 | 26.7% |
| CCN(Cc1ccc2c(c1)OCO2)C(=O)c1cccnc1O | -35.5% |
| CC1c2ncc(CN3CCN(C)CC3)n2CCN1Cc1cnn(C)c1 (stereo not drawn) | 33.2% |
| CN(CC1(CO)CC1)C(=O)C1CCC(=O)N(Cc2ccc(Cl)cc2)C1 (stereo not drawn) | 70.4% |
| NCCCn1nc(C(F)(F)F)c2c1CCC2 | 27.8% |
| COc1ccc2cccc(CC(=O)NCCCc3n[nH]c(C)n3)c2c1 | -6.97% |
| Fc1cc(CNCCn2cccn2)ccc1-n1cncn1 | 50.8% |
| Cc1ccc2c(c1)c(CNC(=O)C1CC(=O)N(C3CCCC3)C1)nn2C (stereo not drawn) | 38.5% |
| Cc1ccc(CN2CC[C@H]3[C@H]2CCN3S(=O)(=O)C2CC2)cc1 | 8.85% |
| Cc1oncc1C(=O)N[C@@H]1CN(c2ncccn2)C[C@@H]2CCCO[C@@H]21 | -34.7% |
| CC(=O)NCC(=O)N1CCN(CC2CC2)c2ncccc2C1 | 27.9% |
| CC(C)c1noc(CN2CCN(C(=O)c3cccc(F)c3)CC2)n1 | -31.5% |
| CC(C)CN1CCc2[nH]nc(C(=O)N3CCCC3)c2C1 | 45.7% |
| COc1ccc(N2CCNC(C(N)=O)C2)cc1 (stereo not drawn) | 7.19% |
| COc1ccc(CNC(=O)Nc2cccnc2N2CCCC2)cc1OC | 31.2% |
| Cn1ccc(C(=O)N2CCCC(Cc3cccc4ncccc34)C2)n1 (stereo not drawn) | 75.1% |
| CS(=O)(=O)N1CCC(NCC2(N3CCOCC3)CCCCC2)CC1 | 49% |
| Cc1csc(C(=O)N2CC[C@H](Oc3cccnc3C)[C@@H](O)CC2)c1 | 57.5% |
| O=C(NC1CCC1)c1cccc(S(=O)(=O)NCc2nc(C3CC3)no2)c1 | -9.2% |
| Cc1ccc(C)c(Sc2nccn(C)c2=O)c1 | -13.1% |
| CN(Cc1ccno1)c1nc(C2CCCC2)nc2c1cnn2C | 20% |
| Cc1cc(C(=O)N2CCC[C@]3(C[C@H](OCC4CC4)CO3)C2)no1 | 17.1% |

| SMILES | INHIBITION |
| --- | --- |
| CCC(CNC(=O)c1ccccc1OC)N1CCc2ccccc2C1 (stereo not drawn) | 63.3% |
| Cn1nnc2c1C(COCC1CC1)CN(C(=O)[C@H]1CCCO1)C2 (stereo partly drawn) | 68.9% |
| CN(Cc1ccc(Cl)c(F)c1)C(=O)CCc1ccncc1 | 56.5% |
| Cc1cnn(C2CCCN(C(=O)c3cn(-c4ccccc4)nc3C)C2)c1 (stereo not drawn) | -42.3% |
| O=S(=O)(c1ccc(N2CCCCC2)c2nonc12)N1CCCCC1 | 30% |
| Cc1ccc(-c2cc(CNc3ncnc4c3CCNCC4)no2)cc1 | 93.1% |
| CS(=O)(=O)N1CCCC(c2nc(-c3ccccc3)c[nH]2)C1 (stereo not drawn) | 50.4% |
| Cc1cc2ccccc2n1CCC(=O)N1CCC2(CC1)CNC(=O)C2 | 29.4% |
| COCCCN1CC2(CCCN(c3ncc(Cl)cc3F)C2)CCC1=O (stereo not drawn) | 37.7% |
| CCCOCC1CCN(C(=O)Cn2ncc(N3CCCC3)cc2=O)C1 (stereo not drawn) | -13.6% |
| CN1CCN(c2ccc(NCc3ccsc3)cn2)CC1 | 69.3% |
| O=C(NCc1ccc(F)cc1)NCC1(N2CCOCC2)CCSC1 (stereo not drawn) | 40.5% |
| CCC(c1ccc(F)cc1F)S(=O)(=O)CCO (stereo not drawn) | 23.8% |
| COc1cc(NC2CCN(C3CCS(=O)(=O)CC3)CC2)ncn1 | -15% |
| CC(=O)N1CCN(C(=O)CCn2c(C)nc3ccccc3c2=O)CC1 | 8.665% |
| COc1cc(OC)cc(C2CC(=O)Nc3c2nc2n3CCCC2)c1 (stereo not drawn) | 1.19% |
| CC(C)(C)c1cc(CNC(=O)c2cc(COc3ccccc3)[nH]n2)[nH]n1 | -47% |
| CCn1cc(S(=O)(=O)N2CCCCCC2c2cc(C)no2)cn1 (stereo not drawn) | -7.66% |
| CCc1nc(CN(C(C)=O)C2CCN(CCc3ccccn3)C2)no1 (stereo not drawn) | 29.7% |
| O=C(NCc1ccco1)[C@@]12CCO[C@@H]1CCN(C1CCC1)C2 | 29% |
| CCN(CC)S(=O)(=O)c1cccc(C(=O)N(C)Cc2ccsc2)c1 | -61.4% |
| Cc1cnc(C(=O)N2C[C@H]3CN(Cc4cccc(F)c4)C(=O)[C@H]3C2)cn1 | -9.71% |
| Cc1cccc(CC(=O)N2CCCC(c3n[nH]c4nccnc34)C2)c1 (stereo not drawn) | 50.8% |
